Source: PubChem BioAssay
M1 PAM parental = nonselective activator or artifact in parental CHO-K1 calcium assay | ATP EC20, Fluo-8 calcium fluorescence; 0% at ATP EC20, 100% at ATP max | activation, % at 3 µM | 0.02% of 360,000 active;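 active = activation above the run cutoff, the mean activation of all test compounds plus 3 SD, cut at about 40% in these data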;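 also: peak over basal fluorescence ratio in a 140 s read after ATP addition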
CHO-K1 Ca ag = nonselective activator or artifact in parental CHO-K1 cells; Fluo-8 calcium fluorescence; scaled to maximal ATP response, vehicle zero; activation, % at 3 µM; 0.48% of 360,000 active; AID 602248; in the data active = activation above about 15%;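 also: untransfected CHO-K1 host cells lacking M1 receptor as counterscreen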
CHRM1 agonist = agonists of human M1 muscarinic receptor | P11229 | CHO-K1 hM1, Fluo-8 calcium fluorescence, agonist mode; 0% DMSO, 100% acetylcholine EC100 | activation, % at 3 µM | 0.33% of 360,000 active;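 active = activation above the run's mean compound activation plus 3 SD, cut at about 16% in these data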;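 also: peak over basal fluorescence ratio within a 140 s kinetic read after compound addition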
Target sequence (P11229 whole entry, looked up): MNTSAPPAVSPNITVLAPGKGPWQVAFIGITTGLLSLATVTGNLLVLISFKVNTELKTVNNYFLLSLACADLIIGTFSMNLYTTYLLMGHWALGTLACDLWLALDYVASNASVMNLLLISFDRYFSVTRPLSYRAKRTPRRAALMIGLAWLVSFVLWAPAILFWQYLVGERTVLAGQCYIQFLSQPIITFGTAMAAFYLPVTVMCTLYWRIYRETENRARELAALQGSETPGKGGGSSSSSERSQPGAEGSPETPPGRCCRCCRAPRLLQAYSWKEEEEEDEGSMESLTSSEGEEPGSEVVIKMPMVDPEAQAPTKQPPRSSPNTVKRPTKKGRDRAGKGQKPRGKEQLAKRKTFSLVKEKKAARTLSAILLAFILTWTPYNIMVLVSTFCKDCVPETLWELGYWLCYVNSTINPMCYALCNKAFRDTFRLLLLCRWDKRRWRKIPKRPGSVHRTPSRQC
M1 PAM = human CHRM1 positive allosteric modulation | P11229 | CHO-K1 hM1, Fluo-8 calcium fluorescence, ACh EC20; 0% = ACh EC20, 100% = maximal ACh | activation, % at 3 µM | AID 588819 | 0.088% of 360,000 active; in the data active = activation above about 19%, passing the limit was not always enough
CHO-K1 Ca antag = counter-screen for M1 antagonists: effect in parental CHO-K1 cells | ATP-induced calcium, Fluo-8 fluorescence | inhibition, % at 3 µM | 0.6% of 360,000 active | AID 602250;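 active = inhibition above a per-plate cutoff, the plate's mean sample inhibition plus 3 SD, cut at about 24% in these data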
M1 antag = antagonists of human M1 muscarinic receptor; CHO-K1 hM1, Fluo-8 calcium fluorescence, ACh EC80 antagonist; P11229; 1.3% of 360,000 active; inhibition, % at 3 µM;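 active = percent inhibition above its own plate's cutoff, namely the mean of that plate's compound wells plus 3 SD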;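 also: peak over basal fluorescence ratio during 140 s after agonist addition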
Large screens that a line does not name were inactive. Hits are enriched below; roughly 2.3% of the tested compounds scored in any of these assays.

Cc1cc(/C=C2/SC(=S)N(c3cccc(C(F)(F)F)c3)C2=O)c(C)n1-c1cccnc1	CHO-K1 Ca antag 35.8, M1 antag 43.4
C[C@@H]1O[C@H](CCc2cccc(Cl)c2)CC2=C1C(=O)OC(C)(C)O2	none (no result: CHRM1 agonist, M1 PAM, M1 antag)
O=C(Nc1nc(-c2ccccc2)cs1)c1ccc2c(=O)n3c(nc2c1)CCCCC3	M1 antag 33
CN(C)CCNC(=O)c1ccc(COc2ccc(Cl)cc2Cl)cc1	M1 antag 31
Cc1cc(C)c(NS(=O)(=O)c2cccc3cccnc23)c(C)c1	CHO-K1 Ca antag 27
CCOC(=O)N1CCN(C(=O)CS(=O)(=O)c2cn(Cc3ccc(F)cc3)c3ccccc23)CC1	none
Cn1cc(CNC(=O)c2cc(-c3ccccc3)nc3ccc(Br)cc23)cn1	none
NC1=NC2(CCCCC2)n2c(nc3ccccc32)N1	none
COc1ccc(C)cc1NC(=O)NNC(=O)C(C)Oc1ccc([N+](=O)[O-])cc1 (stereo unspecified)	none
COc1ccccc1CN(C)C(=O)c1cc(C)nc2ccccc12	none
CC(C)N(CC#CC(O)(c1ccccc1)c1ccccc1)C(C)C	M1 antag 100
Cc1ccc(CN/C=C/C(=O)c2ccc(Br)cc2)cc1	none
CCOC(=O)c1ccc(-c2ccc(N3C(c4cccc(OC)c4)=Cc4ccc(F)cc4C3CC(C)=O)cc2)cc1F (stereo unspecified)	none (no result: CHRM1 agonist, M1 PAM, M1 antag)
CCN(CC)CCCNC(=O)/C(=C\c1cccn1C)NC(=O)c1cccs1	none
CC1(C)CC(=O)C2=C(C1)Nc1ccccc1[S@]2=O	none
CC(C(=O)c1ccc(-c2ccccc2)cc1)[n+]1ccccc1 (stereo unspecified)	none
NC(=O)c1nn(CC(=O)Nc2cccc(S(=O)(=O)N3CCCC3)c2)c(=O)c2ccccc12	none
CC(C)(C)c1ccccc1NC(=O)CN1C(=O)NC(Cc2ccccc2)C1=O (stereo unspecified)	none
CC/C(=N\NC(=O)CSCc1ccc(Cl)cc1)c1ccc2c(c1)OCCO2	CHO-K1 Ca antag 28
O=C(Nc1cccc(S(=O)(=O)N2CCCCC2)c1)c1ccc2c(=O)n3c(nc2c1)CCCCC3	M1 antag 43
COc1ccc(Cl)cc1NC(=O)CN(C)C(C)C(=O)NC(=O)NC1CCCCC1 (stereo unspecified)	none
CCOC(=O)C1CCCN(C(=O)CCCn2nc(C)n3c(cc4sccc43)c2=O)C1 (stereo unspecified)	CHRM1 agonist 34
CN(C)S(=O)(=O)c1cccc(NC(=O)COc2ccccc2C(=O)Nc2ccccc2)c1	M1 antag 41
O=C(/C=C/c1ccc(OC(F)F)cc1)Nc1cccc(S(=O)(=O)NC2=NCCCCC2)c1	none
O=C(NCc1cccs1)c1ccc2sc([C@@H]3O[C@H](CO)[C@H](O)[C@H](O)[C@H]3O)nc2c1	none
CCN(CC)CCOC(=O)C1c2ccccc2Oc2ccccc21	M1 antag 98.9
COCCNC(=O)C1(C)CCN(C(=O)c2ccc(C(F)(F)F)nc2C)C1 (stereo unspecified)	none
COc1ccc(Cl)cc1NC(=O)Cn1c(C)csc1=O	none
c1ccc2c(CCNc3ncnc4nc[nH]c34)cccc2c1	M1 antag 54
CC1(C(=O)Nc2ccc3ccccc3c2)CCC(=O)N1CC(F)(F)F (stereo unspecified)	CHO-K1 Ca antag 32.0
COC(=O)/C=C/c1cccc([C@H]2[C@@H]3C=CC[C@@H](C)[C@@H]3C(=O)N2Cc2ccccc2)c1	none
C=C1SC(Nc2c(C)cccc2C)=NC12CCCCC2	M1 antag 66
Cc1cccc[n+]1CC(=O)c1ccc2c(c1)OCCO2	M1 antag 28
Clc1cccc(CNc2ccn3nc(-c4ccco4)cc3n2)c1	CHO-K1 Ca antag 26
O=C(c1ccc2c(c1)OCO2)C1CCCN(Cc2ccc3nsnc3c2)C1 (stereo unspecified)	M1 antag 77.8
O=C(CC12CC3CC(CC(Br)(C3)C1)C2)NC1CCCC1	M1 antag 55
CN(CC1CCCN(CCc2ccc(Cl)cc2)C1)C(=O)c1ccco1 (stereo unspecified)	M1 antag 35
CCOc1cccc(-c2c(C(=O)N/N=C/c3ccc(Br)cc3)nnn2-c2nonc2N)c1	CHRM1 agonist 18.9
COCCN(CC(=O)Nc1cccc(C)c1C)C(=O)Cn1c(=O)cnc2ccccc21	none
Cc1ccc(-n2c(C)nc3c(cnn3-c3ccc(F)cc3)c2=O)cc1C	M1 antag 29.0
Cc1nonc1OCCNCCNc1ccccc1[N+](=O)[O-]	CHO-K1 Ca antag 27
Cc1nn(-c2ccccc2)c2ncc(C(=O)c3cc(Cl)ccc3O)cc12	none
CC(C(O)C12CC3CC(CC(C3)C1)C2)N1CCCCC1 (stereo unspecified)	M1 antag 59
COc1cc2c(cc1OC)CN(CCC(C)c1ccc(Cl)cc1)CC2 (stereo unspecified)	M1 antag 43.0
CCc1ccc(O)c(N=Cc2cccc(C)c2O)c1	none
COc1cc2ccccc2ccc1=NO	none
COc1ccc(C2CC(=O)Oc3cc(C)cc(C)c32)cc1 (stereo unspecified)	none
O=C(c1ccccc1Oc1ccc([N+](=O)[O-])cc1)N1CCOCC1	CHO-K1 Ca antag 25
COc1ccc(Br)c(Cn2c(C)c(C(=O)NCc3cccc([N+](=O)[O-])c3)sc2=O)c1	M1 antag 89
COc1ccc2oc(C(=O)NCC3CCCO3)c(C)c2c1 (stereo unspecified)	none
Nc1nncn1C(=O)CCc1ccccc1	none
COc1ccc(NC(=O)c2sc(=O)n(Cc3ccccc3C#N)c2C)cc1OC	none
Cc1ccc(S(=O)(=O)Nc2ccc3c(c2)nc(CCN2CCN(c4ccccn4)CC2)n3C)cc1	M1 antag 78.6
O=C(NCc1ccccn1)C1CCCN(S(=O)(=O)c2ccc(Br)cc2)C1 (stereo unspecified)	CHO-K1 Ca antag 24
O=C(O)c1ccc2c3c(cccc13)C(=O)N(c1ccccc1)C2=O	none
Cc1ccccc1-c1cnc(C(O)c2ccc(Cl)c(F)c2)[nH]1 (stereo unspecified)	none
CCCCn1c(N)c(N(CCOC)C(=O)CCN2C(=O)C3CC=CCC3C2=O)c(=O)[nH]c1=O (stereo unspecified)	none
COc1ccc(Cn2c(C)nc([N+](=O)[O-])c2SCC(=O)O)cc1[N+](=O)[O-]	none
OC(CN1CCOCC1)CN(c1ccccc1)c1ccccc1 (stereo unspecified)	none
COc1ccc(CC(=O)Nc2cccc(-c3nnc(-c4ccccc4)o3)c2)cc1OC	M1 antag 29
